This note sets out measurements from PubChem BioAssay (NCI).

About 79,000 compounds went through this panel and 15% of them were active in at least one assay; those are over-represented in the sample as a whole. Unmarked numbers belong to inactive results. Activity calls are given as the source filed them. Cut-off read from the data, not from the text of the source: active = growth inhibition above about 70%; inactive = the rest.

The first assay in a line: NCI Yeast Anticancer Drug Screen. Data for the rad50 strain (AID 155).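 Note: 0% = growth of vehicle-only cultures of the same strain.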 The settings on record: S. cerevisiae rad50 strain growth inhibition; at 50.0 µM; stronger effect = higher value. In short, it runs like this:
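Genetically altered yeast (DNA repair pathway); compound treatment; growth inhibition vs vehicle ctrl.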
Take `O=C1CSC(c2ccc(Cl)c(Cl)c2)N1c1nncs1` (stereo not given): the growth inhibition was -18.7%.

For the compound `COc1ccccc1C1OC2=C(Nc3ccc([N+](=O)[O-])cc3N2)C1=O` (stereo not given), the growth inhibition is 12.2%.

With `COC(=O)C1=C(\O)C[C@@]2(C)CC[C@@H](C(=O)OC)C2C/C=C\1C(=O)OC` (stereo not given in full), the growth inhibition was -4.75%.

Consider `O=C1Nc2ncnc(Cl)c2Cc2ccccc21`, for which the growth inhibition is -2.6%.

Regarding `COc1ccc2c(c1)OC(=O)C(S(=O)(=O)c1ccccc1)C2` (stereo not given), the growth inhibition is 6.25%.

As for `C[C@@H](CO)OCOCc1ccccc1`, the growth inhibition is 7.5%.

For the compound `CC(=O)N(C1CCCCC1)C1CCCCC1`, the growth inhibition was 30.2%.

As for `CCCC(/C(C)=N/NC(N)=O)C1CCCCC1` (stereo not given), the growth inhibition is 14.2%.

Take `COC(=O)c1cc(C(=O)OC)c(CC(=O)C(=O)Nc2ccc(Cl)c(C(F)(F)F)c2)nc1CC(=O)C(=O)Nc1ccc(Cl)c(C(F)(F)F)c1`: the growth inhibition was -25.2%.

In the case of `Cc1cc(=O)c2cc3ccc4cccc5ccc(c2[nH]1)c3c45`, the growth inhibition was -12.6%.

Turning to `CC(C)=C1C(=O)C[C@]2(C)C[C@H]3O[C@]3(C)CC[C@@H]3O[C@@]3(C)CC[C@@H]12`, the growth inhibition is 0.3%.

For `Cc1ccc(C(=O)Nc2ccc3c(c2)Cc2ccccc2-3)cc1`, the growth inhibition was -19.3%.

With `COc1ccc(C(CC(=O)O)c2ccccc2)cc1` (stereo not given), the growth inhibition is -31.4%.

In the case of `COc1cc(/C=C2\C(=O)N(C(=O)c3ccc(NC(C)=O)cc3)N=C2C)ccc1O`, the growth inhibition was -44.7%.

For the compound `CNS(=O)(=O)c1ccccc1C(=N)c1ccccc1`, the growth inhibition was -0.3%.

For the compound `C/C(CC(=O)CCC(=O)Nc1cccc(C(F)(F)F)c1)=N\NC(=O)NN`, the growth inhibition is -25.8%.

As to `O=C(OCCN1CCOCC1)c1cc2ccccc2oc1=O`, the growth inhibition was 1.8%.

Turning to `CCCCCCCCCCCCCCCC(=O)N(CCCCCCCCCCC(=O)O)CC(O)C(O)C(OC1OC(CO)C(O)C(O)C1O)C(O)CO` (stereo not given), the growth inhibition is -8.15%.

Turning to `COc1ccc2c(c1)C=C(C(C)(C)C)NS2(=O)=O`, the growth inhibition was 23.6%.

Turning to `O=c1[nH]c2cc(Cl)ccc2nc1/C=C(\O)c1ccc(O)cc1`, the growth inhibition was 31%.

With `CC(C)NC(=O)Nc1cccc(Cl)c1`, the growth inhibition is 0.75%.

As for `CCOP(=O)(OCC)C1(O)CC(n2cc(C)c(=O)[nH]c2=O)OC1CO` (stereo not given), the growth inhibition is 7.3%.

With `Cc1ccc(C(=O)CSC2=NCCN2)cc1Cl`, the growth inhibition was -9.75%.

As for `CCOCCOC(=O)C1CCC(=O)N1CN(C(C)=O)c1cc(OC)ccc1OC` (stereo not given), the growth inhibition is -17.9%.

As for `CC1CC=C(C(O)C(C)C)C1` (stereo not given), the growth inhibition was 0.2%.

As for `CC(=O)NC1=C(N2CCC2C)C(=O)c2ccccc2C1=O` (stereo not given), the growth inhibition is -2.4%.

For the compound `CC(COc1cc(Cl)c(Cl)cc1Cl)OC(=O)COc1ccc(Cl)cc1Cl` (stereo not given), the growth inhibition is 8.75%.

As to `NC1=CN(Cc2ccccc2)C2=N/C(=C\c3ccccc3)C(=O)N12`, the growth inhibition is -13.3%.

As for `Cc1cc2c(s1)C(=O)c1sccc1C2=O`, the growth inhibition was 89.7% (active).

As to `CCC(=O)Nc1cc(C)ccc1Cl`, the growth inhibition is -3.95%.

For the compound `CCN1c2ccccc2CC(CCN(C(C)C)C(C)C)(C(N)=O)c2ccccc21` (stereo not given), the growth inhibition is 40.9%.

In the case of `COC1OC(COS(C)(=O)=O)C2OC(C)(C)OC12` (stereo not given), the growth inhibition was 11.6%.

As to `N#Cc1[nH]cnc1N`, the growth inhibition was -6.95%.

In the case of `O=C(Oc1ccccc1OC(=O)c1ccc(Cl)cc1)c1ccc(Cl)cc1`, the growth inhibition is 3.15%.

Take `O=C(O)c1ccnc2c(S(=O)(=O)O)cccc12`: the growth inhibition was 14.7%.

In the case of `c1ccc(CN2COc3ccc4c5c(ccc4c3C2)OCN(Cc2ccccc2)C5)cc1`, the growth inhibition is -13.1%.

For `COc1ccc2cccc(C(=O)O)c2c1`, the growth inhibition is 1.3%.

As to `O=S1(=O)OCCOS(=O)(=O)C1(I)I`, the growth inhibition is 11.7%.

On to `O=[N+]([O-])c1ccc(P(=O)(O)c2ccc([N+](=O)[O-])cc2)cc1`, for which the growth inhibition was 15%.

With `CC1(C)Nc2cc3c(cc2-n2cccc21)oc1ccccc13`, the growth inhibition was 17.3%.

Another assay in a line: NCI Yeast Anticancer Drug Screen. Data for the mec2-1 strain (AID 157). The settings on record: S. cerevisiae mec2-1 strain, at 50.0 µM, stronger effect = higher value. In short, it runs like this: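 mec2-1 yeast strain, carrying an alteration in DNA damage repair or cell cycle control, was exposed to compounds; growth inhibition was measured relative to vehicle-treated controls.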
As to `O=C1CSC(c2ccc(Cl)c(Cl)c2)N1c1nncs1` (stereo not given), the growth inhibition was 11.8%.

Take `COc1ccccc1C1OC2=C(Nc3ccc([N+](=O)[O-])cc3N2)C1=O` (stereo not given): the growth inhibition was 10.4%.

Turning to `COC(=O)C1=C(\O)C[C@@]2(C)CC[C@@H](C(=O)OC)C2C/C=C\1C(=O)OC` (stereo not given in full), the growth inhibition is -6.25%.

With `O=C1Nc2ncnc(Cl)c2Cc2ccccc21`, the growth inhibition was -6.9%.

In the case of `COc1ccc2c(c1)OC(=O)C(S(=O)(=O)c1ccccc1)C2` (stereo not given), the growth inhibition is 14.6%.

As to `C[C@@H](CO)OCOCc1ccccc1`, the growth inhibition is -1.25%.

Take `CC(=O)N(C1CCCCC1)C1CCCCC1`: the growth inhibition is 20.6%.

On to `CCCC(/C(C)=N/NC(N)=O)C1CCCCC1` (stereo not given), for which the growth inhibition is 7.45%.

On to `COC(=O)c1cc(C(=O)OC)c(CC(=O)C(=O)Nc2ccc(Cl)c(C(F)(F)F)c2)nc1CC(=O)C(=O)Nc1ccc(Cl)c(C(F)(F)F)c1`, for which the growth inhibition was -30.2%.

In the case of `Cc1cc(=O)c2cc3ccc4cccc5ccc(c2[nH]1)c3c45`, the growth inhibition was -8.35%.

Regarding `CC(C)=C1C(=O)C[C@]2(C)C[C@H]3O[C@]3(C)CC[C@@H]3O[C@@]3(C)CC[C@@H]12`, the growth inhibition is -8.05%.

For the compound `Cc1ccc(C(=O)Nc2ccc3c(c2)Cc2ccccc2-3)cc1`, the growth inhibition was -23.6%.

On to `COc1ccc(C(CC(=O)O)c2ccccc2)cc1` (stereo not given), for which the growth inhibition was -42.6%.

Regarding `COc1cc(/C=C2\C(=O)N(C(=O)c3ccc(NC(C)=O)cc3)N=C2C)ccc1O`, the growth inhibition is -41.1%.

As for `CNS(=O)(=O)c1ccccc1C(=N)c1ccccc1`, the growth inhibition is -8.25%.

As for `C/C(CC(=O)CCC(=O)Nc1cccc(C(F)(F)F)c1)=N\NC(=O)NN`, the growth inhibition is -16.8%.

With `O=C(OCCN1CCOCC1)c1cc2ccccc2oc1=O`, the growth inhibition is 2.65%.

As to `CCCCCCCCCCCCCCCC(=O)N(CCCCCCCCCCC(=O)O)CC(O)C(O)C(OC1OC(CO)C(O)C(O)C1O)C(O)CO` (stereo not given), the growth inhibition is -23.6%.

As for `COc1ccc2c(c1)C=C(C(C)(C)C)NS2(=O)=O`, the growth inhibition was -22.6%.

For `O=c1[nH]c2cc(Cl)ccc2nc1/C=C(\O)c1ccc(O)cc1`, the growth inhibition was 2.25%.

On to `CC(C)NC(=O)Nc1cccc(Cl)c1`, for which the growth inhibition is 7.2%.

In the case of `CCOP(=O)(OCC)C1(O)CC(n2cc(C)c(=O)[nH]c2=O)OC1CO` (stereo not given), the growth inhibition was 59.1%.

As for `Cc1ccc(C(=O)CSC2=NCCN2)cc1Cl`, the growth inhibition is -21.8%.

In the case of `CCOCCOC(=O)C1CCC(=O)N1CN(C(C)=O)c1cc(OC)ccc1OC` (stereo not given), the growth inhibition is -3.6%.

`CC1CC=C(C(O)C(C)C)C1` (stereo not given): the growth inhibition is 6.2%.

In the case of `CC(=O)NC1=C(N2CCC2C)C(=O)c2ccccc2C1=O` (stereo not given), the growth inhibition was 0.8%.

Turning to `CC(COc1cc(Cl)c(Cl)cc1Cl)OC(=O)COc1ccc(Cl)cc1Cl` (stereo not given), the growth inhibition is 8.85%.

For `NC1=CN(Cc2ccccc2)C2=N/C(=C\c3ccccc3)C(=O)N12`, the growth inhibition was -5.8%.

As to `Cc1cc2c(s1)C(=O)c1sccc1C2=O`, the growth inhibition is 90.8% (active).

As to `CCC(=O)Nc1cc(C)ccc1Cl`, the growth inhibition is -7.9%.

With `CCN1c2ccccc2CC(CCN(C(C)C)C(C)C)(C(N)=O)c2ccccc21` (stereo not given), the growth inhibition is 4.9%.

Consider `COC1OC(COS(C)(=O)=O)C2OC(C)(C)OC12` (stereo not given), for which the growth inhibition is 1.85%.

Take `N#Cc1[nH]cnc1N`: the growth inhibition is -5.95%.

With `O=C(Oc1ccccc1OC(=O)c1ccc(Cl)cc1)c1ccc(Cl)cc1`, the growth inhibition was 6.4%.

In the case of `O=C(O)c1ccnc2c(S(=O)(=O)O)cccc12`, the growth inhibition was -2.05%.

Take `c1ccc(CN2COc3ccc4c5c(ccc4c3C2)OCN(Cc2ccccc2)C5)cc1`: the growth inhibition is -5.45%.

On to `COc1ccc2cccc(C(=O)O)c2c1`, for which the growth inhibition is -10.3%.

For `O=S1(=O)OCCOS(=O)(=O)C1(I)I`, the growth inhibition is -26.2%.

For `O=[N+]([O-])c1ccc(P(=O)(O)c2ccc([N+](=O)[O-])cc2)cc1`, the growth inhibition is 17.6%.

Turning to `CC1(C)Nc2cc3c(cc2-n2cccc21)oc1ccccc13`, the growth inhibition is -3.55%.
